Compound activity (PubChem BioAssay)
Only a selection was taken, and hits are over-represented in it overall.
BL2 CD40 inh: CD40 pathway inhibition in BL2 cells | BL2 NF-kB luciferase reporter, CD40L-induced, 4 h | AID 1053188 | 0.94% of 83,000 active | inhibition, % at 10 µM;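 active = mean inhibition of at least 50% with a set share of replicates also reaching that level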
Each line names hits and unclear results; the compound was inactive in the other large screens; [ ] = another dose, or the depositor's remark.

O=C(COC(=O)CNC(=O)c1cccc(OC(F)F)c1)NNC(=O)c1ccccc1	none
O=C(N/N=C/c1ccc([N+](=O)[O-])o1)C1CCCC1	none
Cc1ccc(P(=O)(CSC(=N)N)c2ccc(C)cc2)cc1	BL2 CD40 inh 61
Cc1cc(C)c(S(=O)(=O)N2CCCCC2CCNC(=O)C(=O)NCc2cccnc2)c(C)c1 (stereo not drawn)	none
O=C(c1ccccc1)N1C[C@H]2[C@@H](c3ccccc31)[C@H](CO)N2Cc1cc(F)ccc1F	none
Cc1cc(C)nc(NC(N)=NC(C)c2ccccc2)n1 (stereo not drawn)	none
COc1ccc(Sc2nnc(-c3ccccc3)cc2C#N)cc1	none
Cc1ccc(C(=O)CCC(=O)Nc2ccc(C)cn2)cc1	none
Cc1ccc(S(=O)(=O)N2C[C@@H]3N[C@H](C2)C3c2ccc(-c3cccc(C#N)c3)cc2)cc1 (stereo partly drawn)	none
O=C(C[C@H]1C=C[C@@H](NC(=O)Nc2cccc(F)c2)[C@H](CO)O1)NCC1CCCCC1	none
Cn1c(SC/C=C/c2ccccc2)nnc1-c1cccnc1	none
Cc1ccc(S(=O)(=O)NC(C(=O)Oc2cc3oc(=O)cc(C)c3cc2Cl)C(C)C)cc1 (stereo not drawn)	BL2 CD40 inh 29
O=C(Cc1ccccc1)N1CC[C@@H]2[C@H](CO)Nc3ccc(-c4cccc(F)c4)cc3[C@@H]21	none
Cc1noc(C)c1S(=O)(=O)Nc1ccc2c(c1)CC(=O)N([C@@H](C)CO)C[C@@H](C)[C@@H](CN(C)Cc1ccccc1)O2	none
CN1CCN(C(=O)C[C@H]2CC[C@H]3[C@H](COc4ccc(NC(=O)C5CCC5)cc4C(=O)N3C)O2)CC1	none
COc1ccc(NC(=O)c2ccc(OCC3CCCO3)cc2)cc1OC (stereo not drawn)	none
C[C@H](CO)N1C[C@H](C)[C@H](CN(C)Cc2ccc3c(c2)OCCN3C)OCc2ccccc2-c2c(n(C)c3ccccc23)C1=O	none
Cc1ccc(C)c(C(=O)NCCN(C)C)c1	none
Cc1noc(C)c1S(=O)(=O)N(C)C[C@@H]1OCc2ccccc2-c2c(n(C)c3ccccc23)C(=O)N([C@H](C)CO)C[C@H]1C	none
CS(=O)(=O)c1ccc(C(=O)OCC(=O)NC(=O)C2CCCCC2)cc1[N+](=O)[O-]	BL2 CD40 inh 85
Cc1sc2ccccc2[n+]1CC(=O)O	none
Cc1noc(C)c1S(=O)(=O)N(C)C[C@H]1OCc2ccccc2-c2c(n(C)c3ccccc23)C(=O)N([C@@H](C)CO)C[C@@H]1C	none
C[C@H](NC(=O)[C@@H]1[C@@H](CO)[C@@H]2Cn3c(cccc3=O)[C@H]1N2Cc1ccncc1)c1ccccc1	none
CCCCn1c(NC(C)=O)c(C#N)c2nc3ccccc3nc21	none
CCOc1ccc(NC(=O)COC(=O)CN2CCCCCC2=O)cc1	none
C[C@@H]1CN([C@@H](C)CO)C(=O)c2ccccc2-c2ccccc2CO[C@@H]1CN(C)Cc1ccc(C(F)(F)F)cc1	none
Cc1nc(-c2ccc(F)cc2)c(CC(=O)N(C)CC(=O)Nc2ccc(Br)cc2C)s1	BL2 CD40 inh 92
CS(=O)(=O)N1Cc2cc(C(=O)O)nc(-c3cccc(-c4ccccc4F)c3)c2[C@H]1CCO	none
CN(C)S(=O)(=O)c1ccc(NC=O)cc1	BL2 CD40 inh 27
COc1ccc(C#Cc2ccc([C@H]3[C@@H](CO)N4CCCCN(C)C[C@@H]34)cc2)cc1	BL2 CD40 inh active[25 µM]
Nc1c(S(=O)(=O)c2ccccc2)c2nc3ccccc3nc2n1CCN1CCOCC1	none
COc1ccccc1NC(=S)NN=C(C)c1ccccn1	BL2 CD40 inh 90
CCN(CC)CCCNS(=O)(=O)c1ccc(OC)cc1	none
Nc1ccc(C(=O)NNC(=O)C2COc3ccccc3O2)cc1[N+](=O)[O-] (stereo not drawn)	none
Cc1ccc(-c2nc(N/N=C/c3ccncc3)c3ccccc3n2)cc1	BL2 CD40 inh 53
Cc1nc(C)c(C(=O)Nc2ncc([N+](=O)[O-])s2)o1	BL2 CD40 inh 69
COc1ccccc1OCC(=O)N1CCN(c2ccccc2OC)CC1	none
CCCCCCCCN1C(=O)C(C(C)=O)=C(C)C1(C)O (stereo not drawn)	none
C[C@H](CO)N1C[C@H](C)[C@@H](CN(C)C(=O)Nc2ccc3c(c2)OCO3)OCc2cn(nn2)CCCC1=O	none
Cc1ccc(S(=O)(=O)N(C)C[C@@H]2Oc3ccc(NC(=O)CCCN(C)C)cc3C(=O)N([C@H](C)CO)C[C@H]2C)cc1	none
